This passage reports growth results from PubChem BioAssay (NCI).

This is part of a sample that, as a whole, favours compounds with a hit. Of some 83,000 tested, about 20% had one in any assay.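 A percent growth of 40 corresponds to 60% growth inhibition; 0 means no net growth; -100 means all cells died. Active threshold: below 10.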 Activity calls are given as the source filed them.

In the experiment the test system is UACC-62 melanoma. As to the kind of experiment: NCI-60 one-dose screen, 48 h (100 = growth as untreated, 0 = no growth, -100 = all killed). To be noted: 10 µM unless noted. The method, then:
Growth inhibition of the UACC-62 human tumor cell line is measured as a screen for anti-cancer activity. Cells are grown in 96 well plates and exposed to the test compound for 48 hours. Compounds are tested at a single concentration, which is 10^-5 M for most compounds. The reported endpoint is percent growth (GI% or GIPRCNT), where numbers from 0 - 100% represent growth inhibition, and numbers from -100% - 0 represent cell death. For example, a value of 40 represents 60% growth inhibition. A value of 0 means no net growth occurred over the course of the experiment. A value of -40 indicates 40% of cells at the beginning of the experiment died by the end of the experiment. A value of -100 means all cells are dead at the end of the experiment.
NCI-60 Human Tumor Cell Lines Screen was performed using the standard one-dose NCI protocol, which is described in more detail at https://dtp.cancer.gov/discovery_development/nci-60/default.htm.
Compounds with GIPRCNT values below 10 were considered active. Activity score was based on GIPRCNT using the following formula: […]
Score is 0 for GIPRCNT values of 100 or above, 50 for GIPRCNT values of 0, and 100 for GIPRCNT values of -100.
For `CC(C)CCNCC(O)Cn1c2ccccc2c2ccccc21` (stereo not given), the growth was 14.1% (inactive).

On to `CCCCc1ccc(NS(=O)(=O)c2cc3c4c(c2)CCN4C(=O)CC3)cc1`, for which the growth was -28.9% (active).

Regarding `CCN(CC)c1cc(C)c2cc(NC(=O)c3cccc(OC)c3)ccc2n1`, the growth is 81% (inactive).

For `COc1ccc(/C=C/C(=O)c2c(C)nc3ccccc3c2/C=C/c2ccccc2)cc1O`, the growth was 48.6% (inactive).

Consider `C=C[C@@H]1CCC/C=C/[C@@H]2C[C@H](O)C[C@H]2[C@H](O)/C=C/C(=O)O1`, for which the growth was 22.1% (inactive).

On to `Nc1nc(-c2cnccn2)nn1-c1nc2ccccc2s1`, for which the growth is 101% (inactive).

For the molecule `O=C1Nc2ccccc2/C1=C/c1cccs1`, the growth is 85.9% (inactive).

Take `CN=c1ccc2nc3ccc(N)cc3sc-2c1`: the growth is 15.8% (inactive).

Take `O=C(Nc1ccc(Br)cc1F)c1cc(I)ccc1O`: the growth was 3.48% (active).

Consider `O=NN(C(=O)NC1CCC(C(=O)O)CC1)C1CCC(C(=O)O)CC1` (stereo not given), for which the growth is 108% (inactive).

For `COc1cc2nc(-c3cccc4cccnc34)nc(NC3CCN(Cc4ccccc4)CC3)c2cc1OC`, the growth was -82.3% (active).

With `CN1CCN(Cc2ccc(NC(=O)c3cncc(C#Cc4nc(N)nc5[nH]ncc45)c3)cc2C(F)(F)F)CC1`, the growth is 89.3% (inactive).

As to `CCC1=C[C@]2(C3CC(=O)N(c4ccccc4)C3=O)CC(C(C)(C)C)C[C@@H]2[C@@H]2C(=O)N(c3ccccc3)C(=O)[C@H]12` (stereo not given in full), the growth is 71.9% (inactive).

`O=C(Nc1ccccc1O)c1ccc(Oc2cccc(C(=O)Nc3ccccc3O)c2)cc1`: the growth is -33% (active).

As to `CCCCCCc1cc2cc(-c3nc4ccccc4[nH]3)c(=Nc3ccccc3C)oc2cc1O`, the growth is 54.5% (inactive).

As to `O=C1/C(=C/c2ccc(O)cc2)COc2ccc(O)c(O)c21`, the growth was 24.3% (inactive).

Consider `O=C(CN1C(=O)/C(=C\c2ccc(Cl)cc2)SC1=S)Nc1ncc(Cc2ccc(Cl)cc2)s1`, for which the growth is 99.9% (inactive).

For the molecule `COC(=O)c1c2c(c(C)[n+]([O-])c1C)C(=O)C(NCc1ccc(Br)cc1)=CC2=O`, the growth is -16.2% (active).

For `COc1ccc2occ(C3=C(c4c[nH]c5ccccc45)C(=O)NC3=O)c2c1`, the growth is 37.9% (inactive).

Turning to `COC(=O)/C(CCC=C(C)C)=C1\[C@@H](OC(C)=O)C[C@@]2(C)[C@H]1CC(=O)N[C@H]1[C@@]3(C)CCNC(=O)[C@@H](C)[C@@H]3CC[C@@]12C`, the growth is 96.3% (inactive).

In the case of `CCn1c(Cc2ccccc2Nc2c(Cl)cccc2Cl)nnc1SCC(=O)NN1C(=O)/C(=C/c2cccc(OC)c2OC)SC1=S`, the growth was 96.6% (inactive).

For `COC(=O)[C@H]1CCCN1C(=O)[C@H]1CCCN1C(=O)[C@H](Cc1c[nH]c2ccccc12)NC(=S)Nc1cc(C(F)(F)F)cc(C(F)(F)F)c1`, the growth was 57% (inactive).

On to `CCN(CCO)CCNc1ccc(C)c2sc3cc(Cl)ccc3c(=O)c12`, for which the growth was -53.1% (active).

Turning to `COc1ccc(/C=C2\SC(=Nc3ccccc3)NC2=O)cc1`, the growth is -91% (active).

Turning to `Cc1ccc(C2CC(c3ccc(Nc4nc(NCCO)nc(Nc5ccc(Cl)cc5)n4)cc3)=NN2c2cc(Cl)cc(Cl)c2)cc1` (stereo not given), the growth was 89.5% (inactive).

Take `C[n+]1c2ccccc2nc2ccc(NCCO)cc21`: the growth is 84.1% (inactive).

Regarding `O=S(=O)(c1ccc(NC(=S)NC23CC4CC(CC(C4)C2)C3)cc1)N1CCCCC1`, the growth is 80.8% (inactive).

In the case of `COc1ccc(-c2cn[nH]c2-c2ccc(OC)c(O)c2)cc1`, the growth is 66% (inactive).

On to `COc1ccc(-c2nocc2-c2cccs2)cc1`, for which the growth was 93.3% (inactive).

Turning to `CC1=C(C(=O)OCC2CCN(C(=O)OC(C)(C)C)CC2)[C@H](c2cccc(Br)c2)C2=C(CC(C)(C)CC2=O)N1`, the growth was 36.1% (inactive).

Consider `O=S1(=O)N(Cc2ccccc2)[C@@H](Cc2ccccc2)[C@H](O)[C@H](O)[C@H](Cc2ccccc2)N1Cc1ccccc1`, for which the growth is 5.81% (active).

For the molecule `Cc1nc2ccccc2c(/C=C/c2ccc(F)cc2)c1C(N)=O`, the growth was 96.1% (inactive).

`Cc1ccc2cccc(Oc3ccc(Nc4ncnc5onc(-c6ccccc6)c45)cc3)c2n1`: the growth is 63.8% (inactive).

Consider `O=c1c(-c2nc3ccccc3[nH]2)cc2ccccc2n1Cc1cn(Cc2ccc(F)cc2)nn1`, for which the growth is 17.2% (inactive).

For the molecule `O=c1oc2ccc(F)cc2c(=O)n1-c1ccc(F)cc1F`, the growth was 3.17% (active).

As to `O=c1oc2ccc(Cl)cc2c(=O)n1-c1cc(C(F)(F)F)cc(C(F)(F)F)c1`, the growth is -34.7% (active).

With `O=c1oc2ccc(-c3ccc(F)cc3F)cc2c(=O)n1-c1cccc(C(F)(F)F)c1`, the growth was 7.26% (active).

Regarding `CCCSC1=NC2C(N(CC)C(=O)N2CC)N1/N=C/C=C/c1ccccc1[N+](=O)[O-]` (stereo not given), the growth was 36.6% (inactive).

`CC1(O)COCCCCOc2c(CN)cccc2NC(=O)c2nc(cnc2N)-c2ccc(cc2)S(=O)(=O)C(C)(C)C1` (stereo not given): the growth was -90.8% (active).

`CCCCN1CCN(c2ccc3nc(-c4ccc5nc(-c6ccc(C(F)(F)F)cc6)[nH]c5c4)[nH]c3c2)CC1`: the growth is -31.6% (active).
